The panel holds about 83,000 compounds, 20% with a hit somewhere; the sample as a whole holds those more often.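 Growth was measured after 48 h exposure to one concentration of compound in 96-well plates. Values under 10 count as active.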 Unmarked numbers belong to inactive results. Activity calls are given as the source filed them.
Tests used:
Assay in all cases: NCI-60 one-dose screen, 48 h (100 = growth as untreated, 0 = no growth, -100 = all killed)
Details in all cases: 10 µM unless noted
NCI-H23 lung = tested on: NCI-H23 lung
NCI-H226 lung = tested on: NCI-H226 lung
NCI-H322M lung = tested on: NCI-H322M lung
HOP-62 NSCLC = tested on: HOP-62 NSCLC
NCI-H460 lung = tested on: NCI-H460 lung
HOP-92 NSCLC = tested on: HOP-92 NSCLC
NCI-H522 lung = tested on: NCI-H522 lung
A549/ATCC NSCLC = tested on: A549/ATCC NSCLC
786-0 renal = tested on: 786-0 renal
COLO 205 colon = tested on: COLO 205 colon
DU-145 prostate = tested on: DU-145 prostate
K-562 leukemia = tested on: K-562 leukemia
MALME-3M melanoma = tested on: MALME-3M melanoma
MDA-MB-231 breast = tested on: MDA-MB-231 breast
RXF 393 renal = tested on: RXF 393 renal
SF-268 CNS = tested on: SF-268 CNS
SF-295 CNS = tested on: SF-295 CNS
SF-539 CNS = tested on: SF-539 CNS
UACC-257 melanoma = tested on: UACC-257 melanoma
M14 melanoma = tested on: M14 melanoma

Row | SMILES | growth (NCI-H23 lung) [%] | growth (NCI-H226 lung) [%] | growth (NCI-H322M lung) [%] | growth (HOP-62 NSCLC) | growth (NCI-H460 lung) | growth (HOP-92 NSCLC) | growth (NCI-H522 lung) | growth (A549/ATCC NSCLC) [%] | growth (786-0 renal) [%] | growth (COLO 205 colon) | growth (DU-145 prostate) [%] | growth (K-562 leukemia) | growth (MALME-3M melanoma) [%] | growth (MDA-MB-231 breast) | growth (RXF 393 renal) [%] | growth (SF-268 CNS) [%] | growth (SF-295 CNS) [%] | growth (SF-539 CNS) | growth (UACC-257 melanoma) [%] | growth (M14 melanoma)
1 | CCOC(=O)n1cc(-c2nonc2-c2cn(C(=O)OCC)c3ccc(Br)cc23)c2ccccc21 | 67.9 | 79.4 | 70 | 72.3% | 81.6% | 63.2% | 70.6% | 74.4 | 90.6 | 84.2% | 93.9 | 78% | 83 | 74% | 94.2 | 82 | 72.4 | 98.4% | 93.6 | 78.8%
2 | CCCNc1nc2ccccc2c2c1S(=O)(=O)c1ccc(Cl)cc1C2=O | 24.7 | 34.7 | 32.7 | 9.66% (active) | 5.29% (active) | -27.2% (active) | -81.3% (active) | 19.6 | 13.9 | -9.19% (active) | 19.4 | 8.48% (active) | 21.9 | -0.717% (active) | 12 | 20.4 | 15.8 | 6.35% (active) | 17.8 | 5.71% (active)
3 | CCCn1cc2c(=O)nc3sc(Cc4ccccc4)c(C)n3c2n1 | 103 | 107 | 98.5 | 102% | 101% | 88.4% | 75% | 83.5 | 99.1 | 109% | 104 | 77.5% | 112 | 99.3% | 119 | 94.8 | 120 | 99.7% | 88.3 | 112%
4 | c1cc2c(ccc3[nH]c(-c4ccc5[nH]ncc5c4)c4c(c32)CCCC4)n1 | 74.3 | 58.6 | 92.2 | 42.5% | 22.3% | 40% | 47.4% | 32.5 | 56 | 58% | 66 | 2.93% (active) | 35.9 | 78.4% | 89.3 | 62.3 | 63.6 | 62.9% | 74.9 | 61.9%
5 | Cc1ccc2c(c1)=C/C(=C\c1cc(-c3ccccc3)oc1O)C(=O)N=2 | 95.3 | 106 | 104 | 101% | 113% | 87.4% | 97.4% | 105 | 91.4 | 108% | 104 | 91.7% | 110 | 116% | 106 | 91.6 | 93.1 | 101% | 109 | 90.6%
6 | CCOC(=O)c1ccc2c(c1)nc(-c1ccccc1)n2C1CCCCC1 | 90.3 | 120 | 83.1 | 65% | 107% | 91.7% | 73.6% | 68.3 | 88.5 | 76.3% | 105 | 73.1% | 112 | 102% | 112 | 108 | 94.4 | 104% | 78.2 | 88.3%
7 | COCCn1cc(-c2csc(-c3cn(C)c4ccc(Br)cc34)n2)c2cccnc21 | 76.1 | 86.4 | 74.2 | 70.8% | 26.8% | 65.3% | -35.7% (active) | 40.2 | 19.8 | 46.6% | 62.5 | -9.15% (active) | 96.6 | 42.9% | 68.8 | 64.8 | 33.9 | 70.1% | 63.7 | 42.9%

Reference: PubChem BioAssay (NCI)
